Assay [1] can be described thus: inhibitors of TNFa-induced NFkB p65 translocation, primary screen, imaging, HUVEC, MLSMR starter and 10KST1 sets (AID 438;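 active = inhibition above 20% together with a positive visual image hit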;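 note: compound added about 3h40 before a 20 min TNFalpha stimulation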;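 for inhibition: signal is the nuclear over cytoplasmic p65 intensity ratio per well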). The conditions noted are these: HUVEC TNFa-induced p65 nuclear translocation; cell count: measured here: nuclei count (cytotoxicity indicator), at 2.08 µM; inhibition: at 2 µM, stronger effect = higher value, 0% TNFa-plus-vehicle, 100% no-TNFa wells.
Assay [2] in a line: inhibitors of mutant huntingtin aggregation, primary screen, imaging, exon1htt(103Q)mCFP cells, high-content imaging (AID 483;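 active = visual image review flags a hit and inhibition of aggregation exceeds 20%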;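 note: compound exposure lasted 3 days before fixation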;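 for nuclei count: percent of the per-plate median nuclei count of sample wells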). The conditions noted are these: exon1htt(103Q)mCFP cell line, aggregate imaging, at 2 µM; inhibition of aggregation: stronger effect = higher value; nuclei count: measured here: cell count, toxicity.
Assay [3] can be described thus: inhibitors of E-selectin induction by TNFa, primary screen, imaging, HUVEC, immunofluorescence, MLSMR starter and 10KST1 sets (AID 487;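 active = visually confirmed hit in the image check and inhibition above 20%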;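 for inhibition: signal is fraction of cell area covered by stained E-selectin grains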;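 for nuclei count: 100% = median nuclei count of all wells on the same plate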). The conditions noted are these: HUVEC TNFalpha-induced E-selectin immunofluorescence imaging, at 2 µM; inhibition: stronger effect = higher value; nuclei count: measured here: cell number, toxicity.
Assay [4] deals with Voltage-gated potassium channel subunit beta-2 (Rattus norvegicus) (UniProt P62483). As to the kind of experiment: KvBeta enzyme negative modulators, primary screen, biochemical, NADPH fluorescence (AID 622;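 active = fluorescence slope higher than the sample average by over 3 SD, cut at about -0.22 in these data, passing the limit was not always enough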;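 note: slope of raw intensity against log time taken from 70 to 1610 s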). The conditions noted are these: recombinant KvBeta, 4-cyanobenzaldehyde reduction, at 10 µM, stronger effect = higher value.
Assay [5] has the same target. As to the kind of experiment: KvBeta positive modulators, primary screen, biochemical, NADPH fluorescence (AID 623;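 active = NADPH fluorescence slope more negative than the mean of all samples by about 3 SD, 99.7% confidence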;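 note: fluorescence intensity change per second fitted from 20 to 320 s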). The conditions noted are these: Recombinant KvBeta, NADPH fluorescence decrease slope, 10 min; at 10 µM; stronger effect = lower value.
For assay [6], the target named is Alpha-2C adrenergic receptor (Homo sapiens) (UniProt P18825). As to the kind of experiment: modulators of alpha2C/GIRK thallium flux, primary screen, cell-based, HEK293 alpha2C/GIRK1/2 (AID 624).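 Note: slope of fluorescence ratio to pre-addition baseline per second over 15 to 24 s.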 The settings on record: thallium flux BTC fluorescence, at 10 µM, actives lie on both sides.
Assay [7] in a line: inhibitors of Sendai virus-induced IRF3 signaling, primary screen, TLR/RLR signaling modifier project, cell-based, Sendai virus stimulus, luciferase, 10K MLSCN set (AID 602276;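 active = inhibition at or above 50% at 10 µM; inactive = inhibition below 50%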;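 note: firefly luciferase from ISG56 promoter only with Renilla not read in this screen; 0% = Sendai virus plus DMSO and 100% = medium plus DMSO without virus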). The settings on record: HEK293 RL24 IRF3 luciferase reporter, at 10 µM, stronger effect = higher value. On the technique in general: In a reporter assay the amount or activity of a reporter protein is the signal.

Assay [8] in a line: inhibitors of poly I:C-induced TLR3 signaling, primary screen, cell-based, poly I:C stimulus, luciferase, 10K MLSCN set (AID 602277;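 active = inhibition of the reporter signal at or above 50%; inactive = inhibition below 50%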). The conditions noted are these: HEK293-TLR3 RL24 IRF3 luciferase reporter, at 10 µM, stronger effect = higher value.

The term inhibition denotes the relative decrease from the control value, in per cent.

Calls of active or inactive are those of the source.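 Rule for the calls, unless noted: active = fluorescence slope after compound addition differing from the mean of all screened samples at 99.7% confidence, in either direction; inactive = the rest.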

Chain of Voltage-gated potassium channel subunit beta-2 (Rattus norvegicus) (P62483 whole entry, looked up): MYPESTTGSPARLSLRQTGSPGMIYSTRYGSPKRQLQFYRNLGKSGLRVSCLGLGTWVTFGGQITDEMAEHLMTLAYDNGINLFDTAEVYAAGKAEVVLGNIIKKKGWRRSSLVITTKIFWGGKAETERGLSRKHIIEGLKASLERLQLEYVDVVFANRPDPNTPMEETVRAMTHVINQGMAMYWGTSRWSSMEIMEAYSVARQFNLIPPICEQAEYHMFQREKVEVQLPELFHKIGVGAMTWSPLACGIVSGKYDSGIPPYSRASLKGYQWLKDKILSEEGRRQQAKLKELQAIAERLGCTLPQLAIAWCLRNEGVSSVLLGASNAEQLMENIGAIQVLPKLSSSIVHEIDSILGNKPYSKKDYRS
Chain of Alpha-2C adrenergic receptor (Homo sapiens) (P18825 whole entry, looked up): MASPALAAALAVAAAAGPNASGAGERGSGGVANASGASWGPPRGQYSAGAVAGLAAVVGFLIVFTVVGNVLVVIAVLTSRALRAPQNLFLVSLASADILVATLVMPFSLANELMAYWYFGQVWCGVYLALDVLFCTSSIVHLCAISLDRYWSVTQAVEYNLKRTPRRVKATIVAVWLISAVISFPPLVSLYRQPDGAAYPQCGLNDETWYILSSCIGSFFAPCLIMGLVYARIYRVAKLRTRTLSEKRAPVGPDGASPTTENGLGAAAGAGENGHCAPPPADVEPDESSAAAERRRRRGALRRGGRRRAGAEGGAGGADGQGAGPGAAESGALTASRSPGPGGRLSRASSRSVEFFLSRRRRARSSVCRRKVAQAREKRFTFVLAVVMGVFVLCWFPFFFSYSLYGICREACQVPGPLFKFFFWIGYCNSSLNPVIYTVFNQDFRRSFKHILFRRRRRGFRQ

Take `CC(=O)Nc1c(-c2ccc(F)cc2)nc2ccccn12`: the cell count in assay [1] is 516. Further, the inhibition in assay [1] is -4.7% (inactive); in assay [3] it was -6.5% (inactive); in assay [7], 11.8% (inactive); in assay [8] it was 4.82% (inactive). The inhibition of aggregation in assay [2] was 16.5% (inactive). For the same compound, the nuclei count in assay [2] amounted to 104%; in assay [3], 88%. Also, the fluorescence slope in assay [4] was -0.551 (inactive). Moreover, the NADPH fluorescence slope in assay [5] is 9e-06 (inactive). Moreover, the slope in assay [6] was 0.00637 (inactive).

With `CN(c1ccccc1)S(=O)(=O)c1ccc(C(=O)OCC(=O)NCc2ccco2)cc1`, the cell count in assay [1] turned out to be 608. For the same compound, the inhibition is 11.6% (inactive) in assay [1], -37.2% (inactive) in assay [3], -14.7% (inactive) in assay [7] and 0.385% (inactive) in assay [8]. Besides, the inhibition of aggregation in assay [2] is 14.7% (inactive). Moreover, the nuclei count in assay [2] is 112%; in assay [3], 99.7%. In addition, the fluorescence slope in assay [4] was -0.588 (inactive). Further, the NADPH fluorescence slope in assay [5] was 2e-05 (inactive). Besides, the slope in assay [6] was 0.00551 (inactive).

As for `CCOc1cc(C(=O)NCc2ccncc2)cc(OCC)c1OCC`, the cell count in assay [1] was 596. Moreover, the inhibition is 1.6% (inactive) in assay [1], -121% (inactive) in assay [3], 7.46% (inactive) in assay [7] and 18.3% (inactive) in assay [8]. Moreover, the inhibition of aggregation in assay [2] was 3.9% (inactive). Further, the figures for the nuclei count in assay [2] and in assay [3] were 100% and 114%, respectively. For the same compound, in assay [4], the fluorescence slope is -0.407 (inactive). The NADPH fluorescence slope in assay [5] is -4.6e-05 (inactive). In addition, the slope in assay [6] is 0.00658 (inactive).

On to `O=C(CSc1nnc(CNC(=O)c2cccs2)o1)NC1CCCC1`, for which the cell count in assay [1] was 613. The inhibition in assay [1] is -14.4% (inactive); in assay [3] it was -2.3% (inactive); in assay [7], 16.7% (inactive); in assay [8], 12.5% (inactive). In addition, in assay [2], the inhibition of aggregation is 10.3% (inactive). Besides, the nuclei count was 93.1% in assay [2] and 123% in assay [3]. In addition, the fluorescence slope in assay [4] is -0.318 (inactive). Besides, the NADPH fluorescence slope in assay [5] is -5e-05 (inactive). The slope in assay [6] was 0.00569 (inactive).

`COc1ccccc1OCCSc1nc2ccccc2c(=O)[nH]1`: the cell count in assay [1] came out at 361. Besides, the inhibition is 3.5% (inactive) in assay [1], -49.6% (inactive) in assay [3], -4.62% (inactive) in assay [7] and -5.54% (inactive) in assay [8]. The inhibition of aggregation in assay [2] is -4.7% (inactive). The figures for the nuclei count in assay [2] and in assay [3] were 89.3% and 86.8%, respectively. In assay [4], the fluorescence slope was -0.35 (inactive). Besides, in assay [5], the NADPH fluorescence slope is -5.3e-05 (inactive). Besides, the slope in assay [6] was 0.00628 (inactive).

Regarding `Cc1ccc(-c2noc(C3CCCN(C(=O)c4ccccc4)C3)n2)o1` (centres undefined), the cell count in assay [1] is 490. Further, the inhibition was 5.2% (inactive) in assay [1], -102% (inactive) in assay [3], -20% (inactive) in assay [7] and -111% (inactive) in assay [8]. Moreover, the inhibition of aggregation in assay [2] was -19.1% (inactive). For the same compound, the nuclei count was 112% in assay [2] and 125% in assay [3]. Further, the fluorescence slope in assay [4] was -0.372 (inactive). Moreover, the NADPH fluorescence slope in assay [5] is -1.7e-05 (inactive). Moreover, the slope in assay [6] is 0.00371 (inactive).

Regarding `COc1ccc(C2c3sc(=O)[nH]c3SC3C4CCC(C4)C23)cc1` (centres undefined), in assay [1], the cell count stood at 573. For the same compound, the inhibition was -7.6% (inactive) in assay [1], -69.5% (inactive) in assay [3], -5.3% (inactive) in assay [7] and 9.16% (inactive) in assay [8]. Also, the inhibition of aggregation in assay [2] was -14% (inactive). For the same compound, the results for the nuclei count in assay [2] and in assay [3] were 93.8% and 106%, respectively. Further, the fluorescence slope in assay [4] is -0.53 (inactive). In addition, in assay [5], the NADPH fluorescence slope was 3.9e-05 (inactive). The slope in assay [6] is 0.00413 (inactive).

As to `OCCNc1nc2ccc(Cl)cc2[nH]1`, the cell count in assay [1] was 433. Further, the inhibition in assay [1] was 2.6% (inactive); in assay [3] it was -19% (inactive); in assay [7], -12.8% (inactive); in assay [8], -7.02% (inactive). Also, the inhibition of aggregation in assay [2] is 19.6% (inactive). The values for the nuclei count in assay [2] and in assay [3] were 106% and 110%, respectively. For the same compound, the fluorescence slope in assay [4] is -0.365 (inactive). Moreover, the NADPH fluorescence slope in assay [5] was 1.9e-05 (inactive). Moreover, the slope in assay [6] was 0.00613 (inactive).

For `COc1ccc(S(=O)(=O)N2CN(Cc3ccco3)c3nc4ccccc4nc32)cc1`, in assay [1], the cell count stood at 600. Further, the inhibition was -3.6% (inactive) in assay [1], -118% (inactive) in assay [3], 10.9% (inactive) in assay [7] and 20% (inactive) in assay [8]. Further, in assay [2], the inhibition of aggregation was -1.4% (inactive). The nuclei count in assay [2] came out at 82.9%; in assay [3], 134%. Further, in assay [4], the fluorescence slope is -0.605 (inactive). In assay [5], the NADPH fluorescence slope is -1.5e-05 (inactive). For the same compound, in assay [6], the slope is 0.00619 (inactive).

For `COc1cc2c(cc1OC)CN(C(=O)CSc1nc3[nH]ncc3c(=O)n1-c1ccccc1)CC2`, the cell count in assay [1] was 509. Further, the inhibition is -8.2% (inactive) in assay [1], -7.3% (inactive) in assay [3], 11% (inactive) in assay [7] and 23.1% (inactive) in assay [8]. The inhibition of aggregation in assay [2] is -8.9% (inactive). Also, the nuclei count in assay [2] stood at 86.9%; in assay [3], 87%. Moreover, in assay [4], the fluorescence slope was -0.492 (inactive). Besides, the NADPH fluorescence slope in assay [5] is -2.6e-05 (inactive). Also, the slope in assay [6] was 0.00737 (inactive).

On to `CCOC(=O)Cc1nnc(NC(=O)c2ccccc2OCC)s1`, for which, in assay [1], the cell count is 583. For the same compound, the inhibition in assay [1] is 12.6% (inactive); in assay [3], -43.9% (inactive); in assay [7], 4.48% (inactive); in assay [8] it was 4.72% (inactive). In addition, in assay [2], the inhibition of aggregation was 5.3% (inactive). Further, the values for the nuclei count in assay [2] and in assay [3] were 102% and 123%, respectively. In addition, the fluorescence slope in assay [4] is -0.448 (inactive). In addition, the NADPH fluorescence slope in assay [5] is -0.000111 (inactive). Also, in assay [6], the slope was 0.005 (inactive).

With `Cn1c(=O)c2c(nc(SCCCC#N)n2Cc2ccccc2F)n(C)c1=O`, the cell count in assay [1] was 601. Besides, the inhibition was 4.5% (inactive) in assay [1], -51% (inactive) in assay [3], 12.9% (inactive) in assay [7] and 36.5% (inactive) in assay [8]. In addition, the inhibition of aggregation in assay [2] is -13.6% (inactive). Moreover, the results for the nuclei count in assay [2] and in assay [3] were 109% and 119%, respectively. In assay [4], the fluorescence slope is -0.416 (inactive). In assay [5], the NADPH fluorescence slope is -2.8e-05 (inactive). Besides, the slope in assay [6] is 0.00541 (inactive).

On to `COc1cc(OC)nc(NC(=O)CSc2nc3ccccc3o2)n1`, for which, in assay [1], the cell count was determined as 740. The inhibition was -0.3% (inactive) in assay [1], -18.2% (inactive) in assay [3], 12.8% (inactive) in assay [7] and -3.75% (inactive) in assay [8]. Further, the inhibition of aggregation in assay [2] was -30.6% (inactive). For the same compound, the nuclei count was determined as 102% in assay [2] and 107% in assay [3]. Besides, in assay [4], the fluorescence slope was -0.609 (inactive). Also, in assay [5], the NADPH fluorescence slope is -2.6e-05 (inactive). Moreover, the slope in assay [6] was 0.00329 (inactive).

With `CCC(C)c1ccc(NC(=O)c2cccnc2)cc1` (centres undefined), the cell count in assay [1] worked out at 393. The inhibition in assay [1] is 18% (inactive); in assay [3], -48.5% (inactive); in assay [7], -47.8% (inactive); in assay [8], -142% (inactive). The inhibition of aggregation in assay [2] was 2.8% (inactive). Also, the nuclei count was determined as 113% in assay [2] and 130% in assay [3]. In addition, the fluorescence slope in assay [4] is -0.395 (inactive). The NADPH fluorescence slope in assay [5] is 3e-05 (inactive). Also, the slope in assay [6] is 0.00669 (inactive).

These data come from PubChem BioAssay.
